Fluor 339 460 = intrinsic fluorescence of library compounds, ex339/em460 – biochemical, MLSMR library, data from DPM-DC assay, artefact control, profiling panel. compound autofluorescence, ex339/em460 nm, NADH buffer; active compounds read high; 1 = no-compound wells, NADH background. fluorescence fold increase at 10 µM. 65,000 compounds, 5.5% hits. AID 709;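 active means at 10 µM, mean starting fluorescence two-fold or more over control wells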;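 further: signal is the first read of a kinetic run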
Spn DPM-DC inh = blocks S. pneumoniae diphosphomevalonate decarboxylase; calls only at 10 µM; purified DPM-DC, PK/LDH coupled NADH fluorescence; AID 556; 65,000 compounds, 0.49% hits;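 active means the 320 compounds with the highest percent inhibition in the single-dose primary screen, excluding strongly autofluorescent ones, cut at about 32% in these data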;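 further: kinetic rate of NADH fluorescence loss reporting ADP formed by the decarboxylase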
PMK inhibit = S. pneumoniae PMK inhibition; 65,000 compounds, 0.49% hits; inhibition, % at 10 µM; purified PMK, PK/LDH-coupled NADH absorbance 340 nm;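 active means top-ranked compounds by inhibition in the single 10 µM screen, taking a fixed number of the strongest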;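 further: 0% = full reaction with DMSO carrier and 100% = background rate without enzyme reaction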
NADH coupling = blocks coupling enzymes of NAD/NADH assays; coupled PK/LDH NADH assays, four targets; IC50, µM (titrated, usually from 10 µM), for inactives: top-dose inhibition; 65,000 compounds, 0.02% hits;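 active means single-dose screening hits from any of four coupled enzyme assays that gave an IC50 when retested across doses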;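 further: the DPM-DC format reads NADH fluorescence rather than 340 nm absorbance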
Spn MK inh = inhibitors of Streptococcus pneumoniae mevalonate kinase; purified MK, PK/LDH-coupled NADH absorbance 340 nm; inhibition, % at 10 µM; 65,000 compounds, 0.48% hits; AID 555;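 active means ranked among the strongest by inhibition in the single 10 µM screen, a fixed top-ranked set picked for dose follow-up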
A340 absorber = absorbance at 340 nm; compound absorbance at 340 nm, fold over control; fold change at 10 µM; 65,000 tested, under 10 active; AID 708;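 active means at 10 µM dose, initial 340 nm absorbance at least 2 fold that of control wells; inactive means change under 2 fold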;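 further: initial absorbance extrapolated from kinetic A340 decline of NADH oxidation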
Active calls of the source: *; i = inactive; · = no result shown; + = active, no number. Sampled rows, rich in hits. Any-hit rate of the full collection: about 6.5%.

SMILES	Fluor 339 460	Spn DPM-DC inh	PMK inhibit	NADH coupling	Spn MK inh	A340 absorber
COC(=O)Cn1c(CN2CCN(c3ccc(F)cc3)CC2)nc2c1c(=O)n(C)c(=O)n2C	1.1	i	1.0	1.0%	1.0	1.04
Cc1cc(C)n2ncc(C(=O)NCc3cccnc3)c2n1	3.65*	i	8.0	7.0%	9.0	1.01
COc1ccc(OC)c(-c2cc(C(=O)Nc3cc(C)n(Cc4ccc(Cl)cc4)n3)no2)c1	3.8*	i	18.0	6.0%	0.0	1.02
O=C(Cn1c(=O)c2c(ncn2Cc2ccccc2)n(Cc2ccccc2)c1=O)N1CCCC1	1.08	i	14.0	5.0%	0.0	1
CCN(CC)c1ccc(C2C(C(=O)Nc3ccccn3)=C(C)NC3=C2C(=O)CC(C)(C)C3)cc1 (stereo unspecified)	1.63	i	4.0	6.0%	3.0	1.13
c1ccc(Oc2ccc(-n3cnnn3)cc2)cc1	1.05	i	0.0	1.0%	0.0	1.01
CN=C1SC(CC(=O)Nc2cc(Cl)ccc2Cl)C(=O)N1C (stereo unspecified)	1.07	i	8.0	6.0%	8.0	1.05
CCOc1cccc2cc(-c3cn4cc(C)ccc4n3)c(=O)oc12	5.05*	·	5.0	3.0%	1.0	1.06
Cn1c(NC(=O)c2cccs2)c(-c2cccs2)c(=O)c2ccccc21	1.11	i	7.0	6.0%	11.0	1.08
COc1ccc2c(c1)CCc1c(C(=O)Nc3ccn(Cc4ccc(C)cc4)n3)noc1-2	1.17	i	13.0	4.0%	0.0	1.04
COC(=O)c1cc(NCc2ccccc2F)ccc1N1CCOCC1	1.82	i	17.0	13.0%	12.0	0.99
COc1ccc(NC2=C(C(C)=O)C(c3ccc4c(c3)OCO4)C(C(C)=O)C(C)(O)C2)cc1 (stereo unspecified)	1.07	i	13.0	8.0%	8.0	1.15
CCOC(=O)N1CCN(C(=O)Nc2ccc3nc(-c4ccccn4)c(-c4ccccn4)nc3c2)CC1	2.18*	·	0.0	3.0%	5.0	1.11
O=S1(=O)c2cccc3cccc(c23)N1Cc1ccc(-c2nnco2)cc1	2.84*	i	19.0	12.0%	0.0	1.01
CCCC(=O)Nc1cccc(NC(=O)CN2CCN(c3ccccc3OC)CC2)c1	1.03	i	27.0*	3.0%	4.0	1
COc1ccc(C2(C)NC(=O)N(Cc3cc(Cl)cc4c3OCOC4)C2=O)cc1OC (stereo unspecified)	1.06	i	31.0*	13.0%	7.0	0.9
CCCCN(C)CCNC(=O)c1c[nH]c2ccc(S(=O)(=O)N(CC)CC)cc2c1=O	3.17*	i	19.0	13.0%	0.0	1.06
COc1ccc(CN(C)CCc2ccccn2)c(OC)c1OC	1.09	i	4.0	24.0%	68.0*	1.04
CC1(C)CC(=O)C2=C(C1)OC(=O)C2(NC(=O)c1cccs1)C(F)(F)F (stereo unspecified)	1.06	i	13.0	4.0%	3.0	0.98
COc1ccc(N2CC(O)=C(c3nc4ccccc4s3)C2=N)c(OC)c1	1.56	i	13.0	10.0%	0.0	1.05
O=C(c1csc2c1CCCCC2)N1CCN(c2ncccn2)CC1	1.24	i	10.0	5.0%	6.0	0.99
O=C(Cn1ncc2c1-c1ccccc1OC2)Nc1nc2ccccc2s1	1.03	i	16.0	7.0%	4.0	1.03
Cc1ccc(-c2nc(C#N)c(NCCc3ccccn3)o2)cc1	2.63*	i	10.0	9.0%	1.0	1.03
Cc1oc(C(=O)O)cc1COc1ccc2c3c(c(=O)oc2c1C)CCCC3	2.19*	·	12.0	11.0%	9.0	1.05
Cc1cccc(C(=O)Nc2cc(=O)n(C)c(=O)n2C)c1	0.55	+	10.0	17.0%	2.0	1.02
SMILES	Fluor 339 460	Spn DPM-DC inh	PMK inhibit	NADH coupling	Spn MK inh	A340 absorber
Cc1ccc(S(=O)(=O)c2cc3c(=O)n4ccccc4nc3n(CC3CCCO3)c2=N)cc1 (stereo unspecified)	1.31	i	6.0	12.0%	5.0	1.01
COC(=O)c1[nH]c2ccc(C)cc2c1NC(=O)CN1CCCCC1C (stereo unspecified)	2.29*	i	11.0	11.0%	8.0	1.05
CCN(CCNC(=O)CS(=O)(=O)Cc1nc(-c2cccc(OC)c2)oc1C)c1ccccc1	1.02	i	1.0	2.0%	4.0	0.99
COc1cccc(NC(=O)N2CCN(Cc3nc4ccccc4c(=O)[nH]3)CC2)c1	1.03	i	3.0	3.0%	5.0	1.01
COc1ccc(-c2nnc(SCC(=O)NCc3ccco3)n2C)cc1	1.08	i	12.0	8.0%	10.0	0.97
CC1CN=C(N(C(=O)Nc2ccccc2)c2ccc(S(=O)(=O)N3CCOCC3)cc2)S1 (stereo unspecified)	1.04	i	9.0	2.0%	8.0	1.05
COCCn1c(C)cc2c(c1=O)C(c1ccccc1F)C(C#N)=C(N)O2 (stereo unspecified)	1.05	i	26.0*	9.0%	2.0	1.01
CS(=O)(=O)N1CCCC(C(=O)NCCc2ccc(Cl)cc2)C1 (stereo unspecified)	0.86	i	26.0*	14.0%	0.0	0.96
C=CCn1cc(C(=O)NCc2ccco2)c(=O)c2cc(S(=O)(=O)N3CCCCCC3)ccc21	1.15	i	13.0	8.0%	10.0	1.04
COc1ccc2oc(=O)c(-c3nc(C)cs3)cc2c1	2.16*	·	0.0	7.0%	13.0	1.03
Cc1ccc2[nH]c(=O)c(CN(CCN3CCOCC3)C(=O)Nc3ccc(F)cc3)cc2c1	1.22	i	8.0	6.0%	10.0	1.04
CCCS(=O)(=O)N1CCC(C(=O)NCc2ccccc2Cl)CC1	1.14	i	6.0	2.0%	0.0	0.99
CCCCCCNC(=O)c1c(N)n(/N=C/c2ccco2)c2nc3ccccc3nc12	2.97*	·	10.0	5.0%	11.0	1.12
O=C1CCCC2=C1C(c1cccs1)n1nc(SCc3ccccc3F)nc1N2 (stereo unspecified)	2.16*	i	0.0	2.0%	4.0	1.03
NC(=O)C1CCN(c2nc(-c3ccccc3)nc3ccccc23)CC1	1.02	i	6.0	1.0%	6.0	1.03
COc1ccc2oc(=O)c(NC(=O)C3CCCCC3)cc2c1	4.18*	·	14.0	8.0%	1.0	1.05
CCN1C(=O)N(CN2CCOCC2)C2C1N(CN1CCOCC1)C(=O)N2CC (stereo unspecified)	1.13	i	13.0	6.0%	6.0	0.99
CCOC(=O)c1[nH]c2cc3c(cc2c1NC(=O)CN1CCC(C)CC1)OCO3	2.27*	·	0.0	5.0%	9.0	1.1
COc1cccc(OCC(=O)Nc2c(C(=O)Nc3ccc(OC)cc3OC)oc3ccccc23)c1	5.04*	·	13.0	7.0%	0.0	1.1
O=C(c1ccco1)N1CCN(c2ncnc3c(-c4ccccc4)nsc23)CC1	1.41	i	9.0	8.0%	7.0	1.02
O=c1c2c(nc3cc(-c4ccccc4)[nH]n13)CCC2	3.4*	i	10.0	12.0%	6.0	0.99
COc1ccc2c(c1)c1ncn(CCN3CCCC3)c(=O)c1n2C	3.69*	·	10.0	10.0%	9.0	1.05
CCC1C(=O)n2nc(-c3ccccc3)cc2N=C1C (stereo unspecified)	2.05*	i	15.0	6.0%	3.0	0.99

Screening results from PubChem.
